# Laboratory results: PubChem BioAssay (NCATS)
# Results filed as inconclusive are left out. A call without a number means that no potency is given here. The source made the active and inactive calls. Calls follow the shape of the dose curve; as a rule, active = well fitted inhibition curve with a large enough effect; inconclusive = small, poorly fitted or top-dose-only effect; inactive = flat fitted curve, though single readings scatter.
# System: Zika virus NS2B-NS3 protease
# Assay: Primary screen GU AMC qHTS for Zika virus inhibitors (AID 1347154); also: nearly all actives have a fitted effect of over 70% in size
# Details: Zika NS2B-NS3 unlinked protease, AMC fluorogenic substrate; series mostly up to 54.1 µM
# Method in brief: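 Unlinked Zika NS2B hydrophilic domain/NS3 protease domain noncovalent complex (25 nM final) in 10 mM Tris-HCl pH 8.0, 0.01% Tween 20, with AMC peptide substrate. Fluorescence (ex 340, em 450 nm) change over 15 min, room temperature; percent inhibition fitted to 4-parameter Hill equation.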
# Potency is read from the fitted curve at half-maximal effect.
row,Compound,Potency
1,CN(C)c1ccc(C2Nc3ccc4ccccc4c3C3=C2C(=O)CC(C)(C)C3)cc1Br (stereo not drawn),inactive
2,Cc1ccnc(NS(=O)(=O)c2ccc(NC(=O)Nc3ccc(S(=O)(=O)Nc4nccc(C)n4)cc3)cc2)n1,24.1 µM (active)
3,COc1cc2c(cc1OC)CN(CCc1ccc(NC(=O)c3cccc4c(=O)c5cccc(OC)c5[nH]c34)cc1)CC2,inactive
4,CN(C)c1ccc(Nc2nc(N)n(C(=O)c3c(F)cccc3F)n2)cc1,inactive
5,CC(C)(N)C(=O)N[C@H](COCc1ccccc1)C(=O)N1CCC2(CC1)CN(S(C)(=O)=O)c1ccccc12,inactive
6,COc1ccccc1[C@H](c1cccc2ccccc12)[C@@](C)(C#N)C(=O)N1CCC(c2cccc(C(F)(F)F)c2)CC1,inactive
7,CCc1cncnc1N1CCN(Cc2nc3ccc(C(F)(F)F)cc3[nH]2)CC1,inactive
8,O=C(O)CCc1ccc(NCc2cccc(Oc3ccccc3)c2)cc1,inactive
9,OCCn1cc(-c2cnc3nnn(Cc4ccc5ncccc5c4)c3n2)cn1,inactive
10,COc1cc(Nc2ncc3c(n2)-c2ccc(Cl)cc2C(c2c(F)cccc2OC)=NC3)ccc1C(=O)O,inactive
11,NC(=O)C1CCCc2c1[nH]c1ccc(Cl)cc21 (stereo not drawn),inactive
12,Cc1c(CCOc2ccc(C(=O)O)cc2)c2cc(Cl)ccc2n1C(c1ccccc1)c1ccccc1,inactive
13,COc1nc(-c2ccc3c(c2)OCO3)n(-c2ccc(NC(=O)CSc3ccccc3)cc2)n1,inactive
14,CCc1cc(Nc2nccc(-c3c(-c4ccc(OC)c(C(=O)Nc5c(F)cccc5F)c4)nc4ccccn34)n2)c(OC)cc1N1CCC(N2CCN(S(C)(=O)=O)CC2)CC1,inactive
15,CCC(C)n1ncn(-c2ccc(N3CCN(c4ccc(OC[C@H]5CO[C@](Cn6cncn6)(c6ccc(Cl)cc6Cl)O5)cc4)CC3)cc2)c1=O (stereo partly drawn),inactive
16,N#CC[C@H](C1CCCC1)n1cc(-c2ncnc3[nH]ccc23)cn1,24.1 µM (active)
17,C[C@]12CC[C@H](O)CC1=CC[C@@H]1[C@H]2CC[C@]2(C)C(c3cccnc3)=CC[C@H]12,inactive
18,CCOc1ccn(-c2ccc(F)cc2)c(=O)c1C(=O)Nc1ccc(Oc2ccnc(N)c2Cl)c(F)c1,inactive
